Assay results reported in PMC5540273 (PLoS ONE, 2017).

Assays:
Conditions in all cases: concentration: 1 μM, replicates: in singlicate; n = 1
SRPK2 = system: SRPK2
SRPK3 = system: SRPK3
STK16 = system: STK16
STK33 = system: STK33
STK35 = system: STK35
STK36 = system: STK36
STK39 = system: STK39
SYK = system: SYK
SgK110 = system: SgK110
TAK1 = system: T1, TAK1
T1 construct: gene MAP3K7
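Also: KINOMEscan kinase panel screen.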

Compound	%Inh (SRPK2) [%]	%Inh (SRPK3) [%]	%Inh (STK16) [%]	%Inh (STK33) [%]	%Inh (STK35) [%]	%Inh (STK36) [%]	%Inh (STK39) [%]	%Inh (SYK) [%]	%Inh (SgK110) [%]	%Inh (TAK1) [%]
O=C(Nc1n[nH]c2nc(-c3cccs3)c(Br)cc12)C1CCCC1 [SB-743341]	15	20	23	1	0	1	33	5	18	38
CS(=O)(=O)CCNCc1nc(-c2ccc3ncnc(Nc4ccc(OCc5ccccc5)c(Cl)c4)c3c2)cs1.Cl [GW582764]	36	0	0	0	0	0	4	20	0	0
CC(C)c1cc(-c2ccc3c(N)n[nH]c3c2)nc(N)n1 [GSK2250882]	0	29	21	0	0	0	0	0	0	1
CN1c2ccc(-c3ccc(C(N)=O)cc3)cc2-c2[nH]ncc2S1(=O)=O	8	0	1	0	12	0	3	26	0	31
Fc1ccc(-c2nc[nH]c2-c2ccncc2)cc1 [SB-217360]	0	3	14	1	0	0	0	33	15	0
Cc1cccc2c(-c3ccncn3)c(-c3ccc(F)cc3)nn12 [GW515532]	0	14	0	0	27	0	0	0	0	0
O=C(Nc1n[nH]c2nc(-c3cccs3)c(Br)cc12)C1CC1 [SB-735297]	0	8	0	0	0	12	7	10	0	6
Cc1ccccc1Cn1ccn2c(=O)cc(N3CCOCC3)nc12 [GSK2269905]	0	0	0	0	0	0	12	23	0	0
COc1ccc(Nc2nccc(N3CCC(NC(=O)c4cc5ccccc5s4)C3)n2)cc1 (centres unmarked) [GSK1379738]	0	0	19	0	0	0	0	13	0	0
Cn1cncc1C(=O)NC1CCN(c2ccnc(Nc3ccc(F)cc3)n2)C1 (centres unmarked) [GSK1379717]	0	0	17	0	0	0	0	5	6	0
CCCCc1nn2ncccc2c1-c1ccnc(NC2CC2)n1 [GW684374]	0	0	20	0	0	0	0	0	0	0
O=C(Nc1n[nH]c2nc(-c3ccco3)c(Br)cc12)C1CCN(Cc2ccccc2)C1.O=C(O)[C@H](O)[C@@H](O)C(=O)O (centres unmarked) [SB-742034]	0	0	57	23	0	29	1	0	37	22
Cn1cnc2c(N)ncnc21 [SKF-97623]	10	18	0	0	19	0	2	0	0	0
c1ccc(-c2ccnc3[nH]ccc23)cc1 [SB-693578]	7	0	44	0	32	0	33	0	0	11
CNC(=O)c1ccc(C)c(-n2c(C)cc(OCc3ccc(F)cc3F)c(Br)c2=O)c1	0	6	3	0	0	1	0	14	0	12
CS(=O)(=O)Cc1ccc(Nc2nccc(-c3c(-c4cccc(NC(=O)C5CCCCC5)c4)nn4ncccc34)n2)cc1 [GSK350559]	0	0	12	4	9	81	37	4	0	2
Cc1cnc(N)c(/C=C/c2cncc(C(=O)NCCc3ccc(Cl)cc3Cl)c2)c1.Cl [GSK190937]	34	0	1	5	0	28	2	22	9	0
